Results on ten molecules are retold here after PubChem BioAssay.

Inconclusive results are not listed. Active and inactive are the calls of the source. Unless noted, no stated cut-off is given here; in the data, active means inhibition above about 30%; inactive means the rest.

What is called viability is a read-out of living cells in per cent, often relative to untreated cells. The inhibition is the change of the read-out against control, counted positive when it falls.

Assay [1] in a line: reducers of endogenous Her2 protein level, primary screen, SKBR3 breast tumor cells, AlphaScreen, ATP viability (AID 461;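 active means Her2 level under about 52% in both replicate screens, with viability over 70% of control, limit read from the data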;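 on Her2 level: lower value means less Her2 protein in the cells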;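 on viability: percent of carrier control wells set as 100% viability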). The conditions noted are these: 18-24 h, measured here: SKBR3 viability, ATP luminescence, at 10 µM. (Alpha assays give light when donor and acceptor beads are brought close together.)
Assay [2] addresses Receptor tyrosine-protein kinase erbB-2 (Homo sapiens) (UniProt P04626). Described as above. The following applies: 18-24 h, at 10 µM, stronger effect = lower value.
The nature of assay [3]: SK-BR-3 cell growth inhibitors, pilot screen, 24 h, human (AID 572;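 active means viability at or below 10% of carrier control in both of two separate runs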;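 further: compound exposure lasted between 18 and 24 h rather than exactly 24 h; 100% = carrier-treated control wells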). The conditions noted are these: SK-BR-3 viability, CellTiter-Glo luminescence, at 10 µM, stronger effect = lower value. A general note: ATP-based viability assays read luminescence as a measure of living cells.
Assay [4] in a line: HUVEC growth inhibition – cell-based, human, primary screen (AID 575;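 active means viability at or below 30% in both replicate assays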;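 further: 100% = median of untreated cell wells with 0.1% DMSO on each plate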). The following applies: HUVEC proliferation, CellTiter-Glo luminescence, 72 h; at 10 µM; stronger effect = lower value.
Assay [5] is described as follows: growth inhibitors of H69AR lung tumor, primary screen, human, duplicate replicates (AID 580;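 active means viability at or under a set limit in both replicates, limit being median viability minus 3 SD, cut at about 48% in these data, passing the limit was not always enough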;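 further: 100% = mean luminescence of untreated wells and 0% = no signal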). The conditions noted are these: H69AR lung tumor cells viability, ATP luminescence, 72 h; at 10 µM; stronger effect = lower value.
Assay [6] can be described thus: reversal of MRP1-mediated doxorubicin resistance, pilot screen, H69AR cells, doxorubicin co-treatment (AID 601;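 active means viability loss from added drug above about 55%, and viability with drug at most 40%, in both replicates, limit read from the data, passing the limit was not always enough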). The following applies: CellTiter-Glo, 72 h, at 10 µM; for differential viability (reversal): stronger effect = higher value.
The nature of assay [7]: 384-well plate pilot, post-Golgi transport modulator project, inhibition of yeast transport mutant growth (AID 636; in the data active means inhibition above about 31%). The conditions noted are these: absorbance 615 nm, about 18 h, stronger effect = higher value.
Assay [8] in a line: growth suppression of yeast trafficking mutant, preliminary HTS, modulators of trafficking downstream of Golgi apparatus project, 1536-format plate, OD 615 nm (AID 637). The following applies: yeast transport mutant growth, absorbance 615 nm, 18 h; stronger effect = higher value.
Assay [9] is described as follows: OD615 S. cerevisiae growth inhibition, permissive medium, pilot counter-assay, permissive growth control for S. cerevisiae lifespan shortening project (AID 705;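 active means growth inhibition above 25% in both replicates, a cutoff set 3 SD above the mean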). The conditions noted are these: OD615, 24 h, at 10 µM, stronger effect = higher value.
Assay [10] can be described thus: Restrictive medium S. cerevisiae growth inhibition, OD615, pilot screen of yeast lifespan reduction project, restrictive growth control (AID 706;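 active means growth inhibition above a set limit, 3 SD over mean compound inhibition, in both replicates, cut at about 43% in these data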;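 further: modified DeaD lifespan yeast strain shifted to restrictive glucose medium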). The following applies: OD615, 48 h, at 10 µM, stronger effect = higher value.
Assay [11] can be described thus: growth suppression of PTEN-deleted HCT116, pilot screen, cell-based, HCT116 clonal line, CellTiter-Glo (AID 824;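 active means viability at or below 27.92% in each of two runs, the all-compound median minus 4 SD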;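 further: 0% = 20 µM Hyamine control and 100% = vehicle cell control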). The following applies: 60 h, at 10 µM, stronger effect = lower value.
Assay [12] in a line: inhibitors of the yeast RAM network, pilot screen, dse1pr::URA3 reporter, 5-FOA selection (AID 869;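 active means inhibition over a set limit, the all-compound mean plus 3 SD, in both replicate runs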;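 further: 0% = DMSO wells with no growth and 100% = 10 µM 1-NA-PP1 with full growth; RAM network block rescues cells from 5-FOA so hits raise OD615 growth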). The following applies: S. cerevisiae dse1pr::URA3 5-FOA growth, OD615, 2 d; at 10 µM; stronger effect = higher value; strain carries analog-sensitive mutant Cbk1 kinase.
Assay [13] in a line: RAM signaling pathway blockade in yeast – S. cerevisiae, Pdr1DBD-CYC8 efflux-inhibited sensitized strain, primary screen (AID 1298;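 active means RAM network inhibition above 8.4% in each of two replicates, 3 SD over the compound average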;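 further: 0% = DMSO untreated cells without growth and 100% = 10 µM 1-NA-PP1 full growth; higher means more yeast growth rescued from 5-FOA killing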). The conditions noted are these: S. cerevisiae cbk1-as DSE1-URA3 strain, 5-FOA growth OD615, 2 d; at 50 µM; stronger effect = higher value.
Assay [14] in a line: growth suppression of beta-catenin knockout HCT116, pilot screen, human colon tumor cells (AID 823;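 active means cell viability at or below a set limit in both duplicate runs, the limit being the all-compound median minus 4 SD, cut at about 23% in these data, passing the limit was not always enough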;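 further: 0% = wells killed by 20 µM Hyamine and 100% = untreated DMSO cell wells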). The conditions noted are these: CellTiter-Glo, 60 h, at 10 µM, stronger effect = lower value.
A short description of assay [15]: viability gain of MRP-1-high H69AR cells under doxorubicin, pilot screen, MRP-1 activator project, CellTiter-Glo, duplicate (AID 807;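 active means viability increase at or above a cutoff of the median across tested compounds plus 3 SD, cut at about 8.5% in these data, passing the limit was not always enough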;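 further: compound pretreatment 18-22 h then 72 h combined with doxorubicin; 0% = doxorubicin alone and 100% = vehicle without doxorubicin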). The conditions noted are these: H69AR viability with doxorubicin, CellTiter-Glo luminescence; at 10 µM; stronger effect = higher value.
Where [16] appears, read: H69AR cells + 2 uM doxorubicin, measured here: viability with 2 uM doxorubicin, stronger effect = lower value.
[17] abbreviates: H69AR cells, compound alone cytotoxicity.

Chain of Receptor tyrosine-protein kinase erbB-2 (Homo sapiens) (P04626 whole entry, looked up): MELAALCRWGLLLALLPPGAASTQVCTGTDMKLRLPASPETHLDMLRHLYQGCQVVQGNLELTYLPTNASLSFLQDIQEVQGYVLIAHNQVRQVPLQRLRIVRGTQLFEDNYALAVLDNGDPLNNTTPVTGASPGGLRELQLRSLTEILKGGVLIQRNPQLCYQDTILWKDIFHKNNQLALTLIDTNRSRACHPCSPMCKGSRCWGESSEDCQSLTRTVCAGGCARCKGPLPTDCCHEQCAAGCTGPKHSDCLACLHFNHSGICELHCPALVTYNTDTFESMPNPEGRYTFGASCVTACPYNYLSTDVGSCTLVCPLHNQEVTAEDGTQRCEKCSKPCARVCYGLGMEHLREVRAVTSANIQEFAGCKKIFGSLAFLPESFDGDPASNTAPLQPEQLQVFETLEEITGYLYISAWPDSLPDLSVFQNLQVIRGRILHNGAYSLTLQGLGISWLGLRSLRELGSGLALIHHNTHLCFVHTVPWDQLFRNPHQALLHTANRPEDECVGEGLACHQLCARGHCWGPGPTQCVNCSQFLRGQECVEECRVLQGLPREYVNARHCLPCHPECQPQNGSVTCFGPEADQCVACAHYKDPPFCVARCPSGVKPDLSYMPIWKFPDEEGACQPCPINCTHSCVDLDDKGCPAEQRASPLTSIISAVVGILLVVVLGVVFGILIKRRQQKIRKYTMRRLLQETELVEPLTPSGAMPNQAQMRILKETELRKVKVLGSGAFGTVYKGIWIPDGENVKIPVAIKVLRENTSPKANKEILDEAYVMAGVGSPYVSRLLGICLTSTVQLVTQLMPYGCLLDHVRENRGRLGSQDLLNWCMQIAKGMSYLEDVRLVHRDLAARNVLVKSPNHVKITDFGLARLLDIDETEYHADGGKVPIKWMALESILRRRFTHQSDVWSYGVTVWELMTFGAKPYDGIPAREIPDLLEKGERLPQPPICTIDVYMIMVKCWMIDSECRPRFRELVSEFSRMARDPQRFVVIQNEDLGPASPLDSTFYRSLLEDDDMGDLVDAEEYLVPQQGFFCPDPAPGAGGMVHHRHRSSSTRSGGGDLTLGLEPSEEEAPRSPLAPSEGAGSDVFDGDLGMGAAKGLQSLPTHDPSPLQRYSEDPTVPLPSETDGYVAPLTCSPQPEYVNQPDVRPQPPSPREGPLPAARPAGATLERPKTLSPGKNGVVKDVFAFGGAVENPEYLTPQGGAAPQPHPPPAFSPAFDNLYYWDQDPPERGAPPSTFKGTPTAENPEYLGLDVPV

As for `Cc1c(C(=O)Nc2nnc(C(F)(F)F)s2)oc2ccccc12`, the viability in assay [1] was 91.5%; in [3] it was 91.5% (inactive); in [4], 51% (inactive); in assay [5], 84.8% (inactive); in assay [6] (setting [16]), 93.1%; in assay [6] (setting [17]) it was 84.8%. In [11], the viability was 65.5% (inactive). Besides, in [2], the Her2 level was 81.5% (inactive). In assay [6] (H69AR cells + 2 uM doxorubicin), the differential viability (reversal) was -8.24% (inactive). Moreover, the results for the inhibition in assay [7], in [8] and in assay [12] were -6% (inactive), -3.33% (inactive) and 2.56% (inactive), respectively. Further, the growth inhibition was -4.23% (inactive) in assay [9] and 13.6% (inactive) in [10]. Also, in assay [13], the RAM network inhibition is 4.2% (inactive).

On to `Cc1ccc(C(=O)CSc2n[nH]c(-c3ccco3)n2)cc1C`, for which the viability in [1] was 106%; in assay [3], 106% (inactive); in assay [4], 99.2% (inactive); in assay [5], 101% (inactive); in [6] (setting [16]), 105%; in [6] (setting [17]), 101%. Further, the results for the viability in assay [14] and in assay [11] were 101% (inactive) and 107% (inactive), respectively. Further, in [2], the Her2 level is 104% (inactive). In addition, in [6] (H69AR cells + 2 uM doxorubicin), the differential viability (reversal) was -3.95% (inactive). The inhibition in assay [7] was -4.68% (inactive); in [8] it was -4.67% (inactive); in assay [12], 0.765% (inactive). The growth inhibition in assay [9] is -13.8% (inactive); in assay [10], 3.79% (inactive). Also, the RAM network inhibition in [13] is 0.94% (inactive).

`CCC(C)(NC(=O)CNC(C)=O)C(=O)NC1CCCCC1` (configuration not stated): the viability in assay [1] was 130%; in assay [3], 130% (inactive); in [4], 105% (inactive); in assay [5] it was 94% (inactive); in assay [6] (setting [16]), 97.1%; in assay [6] (setting [17]), 94%. In assay [11], the viability is 97.7% (inactive). Besides, the Her2 level in assay [2] was 108% (inactive). The differential viability (reversal) in [6] (H69AR cells + 2 uM doxorubicin) is -3.05% (inactive). Further, the inhibition in [7] is -5.48% (inactive); in [8], -9.52% (inactive); in assay [12], 2.88% (inactive). Further, the growth inhibition was -15.5% (inactive) in [9] and -3.8% (inactive) in assay [10]. The viability increase in assay [15] is -1.92% (inactive). Moreover, the RAM network inhibition in [13] is -0.83% (inactive).

Turning to `Cc1cc(C)c2c(=O)n(CC(=O)N3CCC(Cc4ccccc4)CC3)sc2n1`, the viability is 108% in assay [1]; 108% (inactive) in assay [3]; 77% (inactive) in assay [4]; 3.96% (active) in assay [5]; 10.3% in assay [6] (setting [16]); 3.96% in assay [6] (setting [17]). The viability in assay [11] was 68.7% (inactive). The Her2 level in [2] is 84% (inactive). For the same molecule, the differential viability (reversal) in [6] (H69AR cells + 2 uM doxorubicin) is -6.3% (inactive). Moreover, the figures for the inhibition in assay [7], in assay [8] and in [12] were -6.53% (inactive), -2.17% (inactive) and 1.6% (inactive), respectively. In addition, the growth inhibition in assay [9] is 73% (active); in assay [10], 89.2% (active). For the same molecule, the viability increase in assay [15] was -6.66% (inactive). Also, the RAM network inhibition in assay [13] is 3.67% (inactive).

With `CC1CC(C)CN(Cc2nc3c(c(=O)n(C)c(=O)n3C)n2Cc2ccccc2Cl)C1` (configuration not stated), the viability in [1] was 87.5%; in assay [3] it was 87.5% (inactive); in assay [4], 97.8% (inactive); in assay [5], 89.5% (inactive); in [14], 102% (inactive); in assay [11] it was 97.8% (inactive). Moreover, the Her2 level in assay [2] is 104% (inactive). For the same molecule, the inhibition was -3.2% (inactive) in [7], 0.67% (inactive) in assay [8] and 0.655% (inactive) in [12]. Moreover, the growth inhibition in [9] was 2.67% (inactive); in assay [10] it was -4.42% (inactive). For the same molecule, the viability increase in assay [15] was -1.15% (inactive). Besides, in assay [13], the RAM network inhibition is 3.22% (inactive).

For `CCn1c(NC(=O)c2cccc(Cn3cc(Cl)cn3)c2)nc2ccccc21`, the viability is 93.5% in assay [1]; 93.5% (inactive) in assay [3]; 69% (inactive) in assay [4]; 65.1% in assay [6] (setting [16]); 56.5% in assay [6] (setting [17]); 40.3% (inactive) in [14]. For the same molecule, the viability in assay [11] is 40.1% (inactive). Moreover, the Her2 level in assay [2] was 75% (inactive). In assay [6] (H69AR cells + 2 uM doxorubicin), the differential viability (reversal) is -8.54% (inactive). Moreover, the inhibition in assay [7] is -0.53% (inactive); in assay [8], 0.16% (inactive); in assay [12], 0.95% (inactive). Moreover, the growth inhibition in [9] is -10.1% (inactive); in assay [10] it was 7.82% (inactive). Also, in assay [15], the viability increase was -0.12% (inactive). The RAM network inhibition in assay [13] is 4.07% (inactive).

Turning to `CC1CCc2nn(CC(=O)N3CCN(C(=O)c4ccco4)CC3)cc2C1` (configuration not stated), the viability in [1] is 79.5%; in assay [3], 79.5% (inactive); in [4], 119% (inactive); in assay [5], 91.6% (inactive); in [6] (setting [16]) it was 79.8%; in assay [6] (setting [17]), 91.6%. Also, the viability in [14] is 104% (inactive); in assay [11], 97.9% (inactive). In addition, the Her2 level in assay [2] was 95.5% (inactive). Besides, the differential viability (reversal) in assay [6] (H69AR cells + 2 uM doxorubicin) is 11.8% (inactive). For the same molecule, the inhibition in [7] is 0% (inactive); in [8], 2.67% (inactive); in assay [12] it was 3.15% (inactive). Also, the growth inhibition in assay [9] is -0.485% (inactive); in [10], 5.38% (inactive). In addition, the RAM network inhibition in [13] is 7.21% (inactive).

For `CCOC(=O)c1cc2c(=O)n3ccccc3nc2n(CC2CCCO2)c1=NC(C)=O` (configuration not stated), the viability in assay [1] is 99%; in [3] it was 99% (inactive); in assay [4] it was 102% (inactive); in [5], 81.1% (inactive); in assay [14] it was 97.6% (inactive); in [11], 93.8% (inactive). In addition, the Her2 level in [2] is 95.5% (inactive). Further, the inhibition in [7] is -6.71% (inactive); in assay [8], -2.22% (inactive); in [12], 0.525% (inactive). The growth inhibition in assay [9] is -22.2% (inactive); in assay [10], -17.4% (inactive). The viability increase in assay [15] was 0.08% (inactive). In addition, the RAM network inhibition in [13] is 3.93% (inactive).

`O=c1[nH]c2ccc(Br)cc2c(-c2ccccc2)c1N1CCOCC1`: the viability was 91% in assay [1]; 91% (inactive) in [3]; 60.1% (inactive) in assay [4]; 75.7% (inactive) in [5]; 92.7% (inactive) in [14]; 75.2% (inactive) in [11]. In addition, in assay [2], the Her2 level was 111% (inactive). In addition, the inhibition in assay [7] is 0% (inactive); in [8] it was 2% (inactive); in [12] it was 1.29% (inactive). The growth inhibition is -12.5% (inactive) in assay [9] and -15.8% (inactive) in [10]. Also, the viability increase in assay [15] was -3.63% (inactive). Also, in assay [13], the RAM network inhibition is 0% (inactive).

Consider `COc1ccc(-n2ncc3c(N4CCN(c5cccc(C)c5C)CC4)ncnc32)cc1`, for which the viability was 88% in assay [1]; 88% (inactive) in assay [3]; 11.3% (active) in assay [4]; 27.1% (active) in assay [5]; 21.7% in assay [6] (setting [16]); 27.1% in assay [6] (setting [17]). In assay [2], the Her2 level was 79% (inactive). Besides, the differential viability (reversal) in assay [6] (H69AR cells + 2 uM doxorubicin) was 5.39% (inactive). Besides, the values for the inhibition in assay [7], in assay [8] and in assay [12] were -2.4% (inactive), -2.17% (inactive) and 1.51% (inactive), respectively. Besides, the figures for the growth inhibition in assay [9] and in assay [10] were -5% (inactive) and -6.91% (inactive), respectively. Besides, the viability increase in assay [15] is -7.5% (inactive). Also, the RAM network inhibition in assay [13] was 7.15% (inactive).
